Screening data (PubChem BioAssay)
KLK7 zymogen act: activators of human kallikrein-7 zymogen; P49862; purified proKLK7, EDANS-DABCYL substrate fluorescence; 100% is mature enzyme control, 0% vehicle; activation, % at 7 µM; 0.9% of 370,000 active; AID 652039;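 active = activation above the mean of all tested compounds plus 3 SD, computed per campaign excluding outliers beyond control limits, cut at about 13% in these data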
rCAG binder: binds r(CAG) RNA repeats. inhibition, % at 3 µM. 1.3% of 370,000 active. r(CAG) RNA repeat, TO-PRO-1 dye displacement fluorescence. AID 651821;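 active = inhibition above the plate cutoff, the mean of all test compounds on that plate plus 3 SD, cut at about 35% in these data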;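 also: 0% = DMSO alone and 100% = 100 µM mitoxantrone as full dye displacement; higher means more dye released from RNA so lower well fluorescence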
Pemphigus Ab inh: human desmoglein-3 autoantibody binding inhibition. P32926. 0.48% of 310,000 active. DSG3-coupled beads, scFv-anti-DSG3-GFP binding, flow cytometry; stronger effect = lower value. binding (percent of control), % at 10 µM;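 active = binding more than 3 SD below its plate's average and above zero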;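 also: hits lower antibody fragment binding to DSG3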
ADAM17 inh: ADAM17 inhibition, QFRET primary screen | P78536 | recombinant ADAM17, EDANS/DABCYL FRET peptide cleavage | inhibition, % at 6.95 µM | 0.83% of 370,000 active | AID 720648;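 active = inhibition above the mean of compounds lying between control limits plus 3 SD, set per campaign, cut at about 8.5% in these data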;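 also: 0% = DMSO-only wells as the low control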
ADAM10 inh: inhibits human ADAM10 | O14672 | recombinant ADAM10, EDANS/DABCYL FRET peptide cleavage, 3 h | inhibition, % at 7 µM | 0.62% of 370,000 active | AID 720582;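 active = inhibition above a per-campaign cutoff equal to the mean of compounds falling between control-based bounds plus 3 SD, cut at about 20% in these data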;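 also: 0% = DMSO wells while the 100% control is not disclosed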
Target sequence (O14672 214-748 limits assumed): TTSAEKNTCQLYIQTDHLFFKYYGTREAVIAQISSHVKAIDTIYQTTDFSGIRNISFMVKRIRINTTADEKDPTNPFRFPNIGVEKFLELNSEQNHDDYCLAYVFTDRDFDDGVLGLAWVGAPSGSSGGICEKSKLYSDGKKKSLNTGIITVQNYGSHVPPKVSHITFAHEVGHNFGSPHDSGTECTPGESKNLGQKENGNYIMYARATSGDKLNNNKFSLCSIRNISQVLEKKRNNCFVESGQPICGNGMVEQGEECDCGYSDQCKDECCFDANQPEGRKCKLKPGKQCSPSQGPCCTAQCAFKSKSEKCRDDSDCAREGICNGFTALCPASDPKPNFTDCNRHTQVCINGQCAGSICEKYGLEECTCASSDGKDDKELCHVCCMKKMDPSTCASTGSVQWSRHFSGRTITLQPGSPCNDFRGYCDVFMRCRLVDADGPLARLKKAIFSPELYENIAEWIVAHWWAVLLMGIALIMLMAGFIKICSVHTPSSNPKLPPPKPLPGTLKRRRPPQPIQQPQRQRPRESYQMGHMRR
MPTP block: inhibitors of mitochondrial permeability transition pore; isolated mouse mitochondria, Ca2+ swelling absorbance, 30 min; inhibition, % at 10 µM; 1.4% of 360,000 active; AID 602449;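 active = inhibition of 50% or more, scaled per plate between neutral and stimulator controls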;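 also: 0% = DMSO wells given calcium and 100% = 1 mM EGTA wells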
* = called active by the depositor; ! = not confirmed by another sample. Compounds with a hit are over-represented: about 4.7% of the library has one in this group of screens.

Screening COc1ccc(NC(=O)c2ccc(CNc3c(NC4CCCCC4)c(=O)c3=O)cc2)c(OC)c1 returned KLK7 zymogen act 0, rCAG binder 6, Pemphigus Ab inh -2.5*!, ADAM17 inh -2, ADAM10 inh -16 and MPTP block 0.
For Cc1ccc(S(=O)(=O)N2[C@@H](c3ccccc3)C(C(=O)O)=CC[C@H]2c2cccc(Cl)c2)cc1 the results were KLK7 zymogen act 0, rCAG binder 12, Pemphigus Ab inh 106, ADAM17 inh -1, ADAM10 inh 2 and MPTP block 2.
`O=C(Cc1ccccc1)NCc1n[nH]c(=S)n1-c1ccccc1` gave KLK7 zymogen act 0, rCAG binder -2, Pemphigus Ab inh 12*, ADAM17 inh -1, ADAM10 inh 6 and MPTP block -2.
`Cn1c(C(=O)N2CCN(C(=O)c3ccco3)CC2)cc2c(=O)n3ccccc3nc21` gave KLK7 zymogen act 46*, rCAG binder 4, ADAM17 inh inactive, ADAM10 inh inactive and MPTP block 0.
`Oc1ccc(/C=N/Nc2cc(N3CCCC3)nc(N3CCCC3)n2)cc1O` gave KLK7 zymogen act 0, rCAG binder 40*, Pemphigus Ab inh 112, ADAM17 inh -2, ADAM10 inh -8 and MPTP block 4.
Screening Cc1c(N=C2NN=C(c3c[nH]c4ccccc34)CS2)c(=O)n(-c2ccccc2)n1C returned KLK7 zymogen act 1, rCAG binder 14, Pemphigus Ab inh 85*, ADAM17 inh -15, ADAM10 inh -31 and MPTP block 0.
`CN(C(=O)c1cccc(NC(=O)Cc2ccc(NC(=O)C3CCCN(C(=O)C4CCCCC4)C3)cc2)c1)C1CC1` (stereo not drawn) gave KLK7 zymogen act 0, rCAG binder 2, Pemphigus Ab inh 98, ADAM17 inh -2, ADAM10 inh -2 and MPTP block 0.
Screening Cc1ccc(C(=O)NCC(=O)OCC(=O)c2cc(C)n(Cc3ccco3)c2C)cc1 returned KLK7 zymogen act 0, rCAG binder -3, Pemphigus Ab inh 113, ADAM17 inh 1, ADAM10 inh 1 and MPTP block -19.
Screening O=C(NCCS(=O)(=O)N1CCN(c2ccccc2)CC1)c1ccc(Br)o1 returned KLK7 zymogen act 0, rCAG binder -3, Pemphigus Ab inh 102, ADAM17 inh -1, ADAM10 inh -5 and MPTP block -1.
`Cc1ccc(-n2c(-c3ccncc3)nnc2-c2cccs2)cc1` gave KLK7 zymogen act 1, rCAG binder -5, Pemphigus Ab inh -8.5*, ADAM17 inh -6, ADAM10 inh -15 and MPTP block 0.
COc1ccc(CNc2cccc3[nH]c(C(F)(F)F)nc23)cc1 was read as KLK7 zymogen act 0, rCAG binder 42*, Pemphigus Ab inh 98, ADAM17 inh -1, ADAM10 inh -1 and MPTP block 1.
Screening O=C(NCc1ccccc1)[C@H]1CCCN1C(=O)[C@H]1CCCN1C(=O)C1CCCCC1 returned KLK7 zymogen act 1, rCAG binder 2, ADAM17 inh -1 and ADAM10 inh 2.
Screening COC(=O)C1=C(C)N(Cc2ccccc2C(F)(F)F)C(=NCc2ccc3c(c2)OCO3)NC1c1ccc(C(F)(F)F)cc1 (stereo not drawn) returned KLK7 zymogen act 0, rCAG binder 2, ADAM17 inh 1 and ADAM10 inh 2.
For CC1Cc2nc(SCC(=O)c3ccccc3)n(Cc3ccccc3)c(=O)c2S1 (stereo not drawn) the results were KLK7 zymogen act -1, rCAG binder 6, Pemphigus Ab inh 101, ADAM17 inh 3, ADAM10 inh 20* and MPTP block 2.
For COc1ccc(-c2cc(C(=O)OCC(=O)NC(C)(C)C)c3ccccc3n2)cc1 the results were Pemphigus Ab inh 104 and MPTP block -5.
Screening Cc1coc2cc3oc(=O)cc(C)c3cc12 returned KLK7 zymogen act 6, rCAG binder 2, Pemphigus Ab inh 96, ADAM17 inh -70, ADAM10 inh -209 and MPTP block 1.
CCn1c(C)nc2cc(C(=O)N/N=C/c3ccc(O)c(O)c3O)ccc21 was read as KLK7 zymogen act 1, rCAG binder 32, Pemphigus Ab inh 2.7*, ADAM17 inh 2, ADAM10 inh 2 and MPTP block 1.
